# Results from PubChem BioAssay (NCATS).
# Inconclusive results are not listed. Entries that show only a call come without a potency. Activity calls are given as the source filed them. Calls follow the shape of the dose curve; as a rule, active = well fitted curve in the direction sought with a large enough effect; inconclusive = small, poorly fitted or top-dose-only effect, or another doubt; inactive = no such curve, though single readings can be large; an effect the other way counts as inactive or inconclusive. *1 amine or outer side, *2 acyl side, *3 side chain or, on linkers, in order; H or OH if unused. Where a SMILES comes first, the peptide text is derived from it. [ ]: non-standard residue; d: D form. X4 = CC(C)=CCc1cc(C(O)C(N[*:1])C(=O)[*:2])ccc1O
# What was measured:
# [1] = system: Zika virus NS2B-NS3 protease (unlinked complex); test: Primary screen GU Rhodamine qHTS for Zika virus inhibitors: Unlinked NS2B-NS3 protease assay (AID 1347159); also: nearly all actives have a fitted effect of over 60% in size; also: potency is read from the fitted curve at half-maximal effect
# Summary of the method: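 Compounds, tested up to 114 microM, were incubated for 15 minutes with 25 nM unlinked NS2B-NS3 protease at pH 8.0. Cleavage of 1.5 microM Rhodamine110 substrate was then followed by fluorescence for 15 minutes.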
# [2] = qHTS of pediatric cancer cell lines to identify multiple opportunities for drug repurposing: Primary screen for LAN-5 cells (AID 1347100)
# Summary of the method: (§1)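 Cells (500-1,000/well) in growth media were settled 5 h at 37 degrees C, then given compounds for 48 h. Viability was read as CellTiter-Glo luminescence. Primary runs used MIPE at 11 points (0.78 nM-46 µM) and NPC at 8 points (0.59 nM-46 µM); follow-ups used 11 points.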
# [3] = qHTS of pediatric cancer cell lines to identify multiple opportunities for drug repurposing: Primary screen for BT-12 cells (AID 1347101); also: nearly all actives have a fitted effect of over 25% in size
# Summary of the method: (§2)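 Cells (500-1,000/well) rested 5 h, then received compounds for 48 h; metabolically active cells were measured by CellTiter-Glo luminescence. Final concentrations spanned up to 46 µM (MIPE, 11-point) or 0.59 nM-46 µM (NPC, 8-point) in primary screens, 11-point in follow-ups.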
# [4] = qHTS of pediatric cancer cell lines to identify multiple opportunities for drug repurposing: Primary screen for Rh18 cells (AID 1347102); also: nearly all actives have a fitted effect of over 65% in size
# Summary of the method: as §1
# [5] = qHTS of pediatric cancer cell lines to identify multiple opportunities for drug repurposing: Primary screen for OHS-50 cells (AID 1347103); also: nearly all actives have a fitted effect of over 40% in size
# Summary of the method: as §2
# [6] = qHTS of pediatric cancer cell lines to identify multiple opportunities for drug repurposing: Primary screen for RD cells (AID 1347104); also: nearly all actives have a fitted effect of over 55% in size
# Summary of the method: (§3)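 Primary screen of approved and investigational compounds on cells in growth media at 37 degrees C, 5% CO2. MIPE set at 11-point and NPC set at 8-point dilutions; viability scored by ATP-based luminescence at 48 hours.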
# [7] = qHTS of pediatric cancer cell lines to identify multiple opportunities for drug repurposing: Primary screen for MG 63 (6-TG R) cells (AID 1347105); also: nearly all actives have a fitted effect of over 50% in size
# Summary of the method: as §3
# [8] = qHTS of pediatric cancer cell lines to identify multiple opportunities for drug repurposing: Primary screen for control Hh wild type fibroblast cells (AID 1347106);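 also: series mostly up to about 46 µM; a drop in luminescence marks cytotoxicity and a rise apparent proliferation; nearly all actives have a fitted effect of over 55% in size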
# Summary of the method: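 Viability after 48 h compound treatment at 37C, 500-1,000 cells/well, read as ATP luminescence with CellTiter-Glo. Primary screens used 11-point (MIPE, 0.78 nM-46 µM) or 8-point (NPC, 0.59 nM-46 µM) final concentrations; follow-up screens used 11-point dilutions.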
# [9] = qHTS of pediatric cancer cell lines to identify multiple opportunities for drug repurposing: Primary screen for Rh30 cells (AID 1347107); also: series mostly up to about 46 µM; nearly all actives have a fitted effect of over 75% in size
# Summary of the method: as §1
# [10] = qHTS of pediatric cancer cell lines to identify multiple opportunities for drug repurposing: Primary screen for Rh41 cells (AID 1347108);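 also: series mostly up to about 46 µM; luminescence drop marks cytotoxic hits; nearly all actives have a fitted effect of over 70% in size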
# Summary of the method: as §3
# [11] = system: Zika virus NS2B-NS3 protease; test: Primary screen GU AMC qHTS for Zika virus inhibitors (AID 1347154); also: nearly all actives have a fitted effect of over 70% in size; also: potency is read from the fitted curve at half-maximal effect
# Summary of the method: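 Unlinked Zika NS2B hydrophilic domain/NS3 protease domain noncovalent complex (25 nM final) in 10 mM Tris-HCl pH 8.0, 0.01% Tween 20, with AMC peptide substrate. Fluorescence (ex 340, em 450 nm) change over 15 min, room temperature; percent inhibition fitted to 4-parameter Hill equation.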
# [12] = Confirmatory screen GU Rhodamine qHTS for Zika virus inhibitors qHTS (AID 1347157); also: potency is read from the fitted curve at half-maximal effect; nearly all actives have a fitted effect of over 70% in size
# Summary of the method: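 Unlinked NS2B/NS3, 25 nM; Rhod110 peptide, 1.5 microM; compounds, up to 114 microM. Reaction run 15 min at RT in 10 mM Tris-HCl pH 8.0, 0.01% Tween 20; kinetic fluorescence change fitted with a 4-parameter Hill model.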
# [13] = ZIKV-mCherry secondary qHTS for Zika virus inhibitors (AID 1347158); also: top concentration of the series differs between compounds
# Summary of the method: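 Vero, 5,000 cells/well, o/n 37 °C; cpd pin-transferred in DMSO; ZIKV-mCherry MOI 1, 48-72 h 37 °C; 32% PFA stock fix, Hoechst; imaged 10x DAPI/mCherry; mCherry+ threshold 450 RFU; % infection.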
# [14] = system: Zika virus NS2B-NS3 protease (linked construct); test: Primary screen NINDS Rhodamine qHTS for Zika virus inhibitors (AID 1347160); also: nearly all actives have a fitted effect of over 55% in size; also: potency is read from the fitted curve at half-maximal effect
# Summary of the method: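 Percent inhibition, normalized to uninhibited and enzyme-free controls, is fitted to a 4-parameter Hill equation. Fluorescence change comes from a 15-min cleavage of 1.5 microM bis-peptide Rhodamine110 substrate by 25 nM linked NS2B-NS3 at room temperature.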
# [15] = Vero cells viability qHTS for Zika virus inhibitors (AID 1347167)
# Summary of the method: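 Counter-screen for cytotoxicity of hits from NS2B-NS3 protease qHTS. Overnight-attached cells (2.5 x 10^5 cells/mL, DMEM/4% FBS) were dosed in titration, incubated 24 to 48 hours, then assayed by CellTiter Glo.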
# [16] = molecular target: Furin (Homo sapiens) (UniProt P09958); test: Furin counterscreen qHTS for Zika virus inhibitors (AID 1347149); also: nearly all actives have a fitted effect of over 70% in size; also: potency is read from the fitted curve at half-maximal effect
# Furin (Homo sapiens), sequence (P09958 whole entry, looked up): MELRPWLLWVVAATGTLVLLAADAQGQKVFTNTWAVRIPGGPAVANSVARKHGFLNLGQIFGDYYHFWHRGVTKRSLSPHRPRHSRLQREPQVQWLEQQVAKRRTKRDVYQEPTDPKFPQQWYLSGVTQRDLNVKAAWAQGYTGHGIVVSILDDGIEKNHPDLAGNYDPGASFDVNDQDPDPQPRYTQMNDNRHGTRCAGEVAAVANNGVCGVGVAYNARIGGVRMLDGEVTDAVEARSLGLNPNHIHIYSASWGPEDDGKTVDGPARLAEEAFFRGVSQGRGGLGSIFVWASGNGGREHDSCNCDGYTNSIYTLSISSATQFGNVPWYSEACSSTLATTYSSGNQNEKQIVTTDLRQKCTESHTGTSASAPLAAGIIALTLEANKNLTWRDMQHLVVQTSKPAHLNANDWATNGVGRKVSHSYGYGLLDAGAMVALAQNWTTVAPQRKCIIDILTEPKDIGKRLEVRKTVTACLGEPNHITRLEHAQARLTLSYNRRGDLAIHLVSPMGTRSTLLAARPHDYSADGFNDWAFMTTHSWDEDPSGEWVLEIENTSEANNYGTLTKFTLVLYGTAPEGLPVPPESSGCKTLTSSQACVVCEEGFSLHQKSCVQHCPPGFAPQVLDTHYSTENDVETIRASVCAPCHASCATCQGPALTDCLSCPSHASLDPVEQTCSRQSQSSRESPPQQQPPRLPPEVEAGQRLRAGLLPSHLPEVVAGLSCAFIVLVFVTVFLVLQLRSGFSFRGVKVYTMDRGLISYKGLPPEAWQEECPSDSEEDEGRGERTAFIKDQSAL
# Summary of the method: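 Fluorogenic cleavage of BOC-RVRR-AMC (2 microM final, Km ~15 µM) was monitored (ex 340, em 450 nm) at 37C after 15 min RT preincubation of 5 nM furin with compounds in HEPES pH 7.0 buffer with CaCl2 and Triton X-100. Percent inhibition was fitted to a 4-parameter Hill curve.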
# [17] = system: Zika virus NS2B-NS3 protease (unlinked complex); test: Confirmatory screen GU AMC qHTS for Zika virus inhibitors (AID 1347153)
# Summary of the method: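 Unlinked enzyme 25 nM, Tris pH 8.0/0.01% Tween 20; cpd 15 min RT, dark; + AMC substrate 10 µM (Km 18.3 µM); 340/450 nm read at t0 and 15 min; % inhibition → 4-param fit.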
# [18] = system: Zika virus NS2B-NS3 protease (linked); test: 384 well plate NINDS AMC confirmatory qHTS for Zika virus inhibitors (AID 1347163); also: nearly all actives have a fitted effect of over 50% in size; also: potency is read from the fitted curve at half-maximal effect
# Summary of the method: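 Linked NS2B-NS3 protease (final 5 nM, 30 nM or 60 nM) was preincubated with compounds (final up to 1 mM) for ~15 minutes. Ac-VKTGKR-AMC substrate (final 30 microM) then reacted for 25 minutes at room temperature in the dark. Fluorescence (ex 355/em 460 nm) was normalized to no-enzyme and no-inhibitor controls.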
# [19] = system: Zika virus NS2B-NS3 protease (linked construct); test: 384 well plate NINDS Rhodamine confirmatory qHTS for Zika virus inhibitors (AID 1347164);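 also: fluorescence from protease cleavage of Ac-LKRR-rhodamine 110 substrate; nearly all actives have a fitted effect of over 65% in size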; also: potency is read from the fitted curve at half-maximal effect
# Summary of the method: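 Linked NS2B-NS3 protease (final 5, 30 or 60 nM) preincubated ~15 minutes with compounds, then 10 microM Ac-LKRR-Rhodamine 110 added. Fluorescence (485/538 nm) read after 25 minutes at room temperature, normalized to no-enzyme and no-inhibitor controls.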
smiles,measurement,setting,value
CC1=C(/C=C/C(C)=C\C=C\C(C)=C/C(=O)O)C(C)(C)CCC1,Potency,[1],20 µM (active)
O=C(O)c1ccccc1NCCc1ccccc1,Potency,[2],inactive
same,outcome,[3],inactive
same,outcome,[4],inactive
same,outcome,[5],inactive
same,outcome,[6],inactive
same,outcome,[7],inactive
same,outcome,[8],inactive
same,outcome,[9],inactive
same,outcome,[10],inactive
same,Potency,[11],31.6 µM (active)
C=C[C@]1(C)C=C2CCC3C(C)(CCC[C@@]3(C)C(=O)O)C2CC1 (stereo partly drawn),Potency,[1],12.6 µM (active)
CC1(C)CC2=C3C=CC4C5(C)CCC(O)C(C)(C)C5CCC4(C)C3(C)CCC2(C)C(O)C1 (stereo not drawn),Potency,[12],13.6 µM (active)
same,Potency,[13],inactive
same,Potency,[1],15.8 µM (active)
same,Potency,[14],8.91 µM (active)
same,outcome,[15],inactive
O=C(O)Cc1ccc2oc(-c3ccc(NC(=O)/C=C/c4ccc(Br)cc4)c(F)c3)nc2c1,Potency,[16],55.5 µM (active)
same,Potency,[17],13.9 µM (active)
same,Potency,[12],3.12 µM (active)
same,Potency,[13],inactive
same,Potency,[1],3.16 µM (active)
same,Potency,[14],3.16 µM (active)
same,Potency,[18],inactive
same,Potency,[19],inactive
same,outcome,[15],inactive
CCC(C(=O)O)c1ccc(N2Cc3ccccc3C2=O)cc1 (stereo not drawn),Potency,[2],inactive
same,outcome,[3],inactive
same,outcome,[4],inactive
same,outcome,[5],inactive
same,outcome,[6],inactive
same,outcome,[7],inactive
same,outcome,[8],inactive
same,outcome,[9],inactive
same,outcome,[10],inactive
same,Potency,[11],inactive
CC1(C)CC[C@]2(C(=O)O)CC[C@]3(C)C(=CCC4[C@@]5(C)C[C@@H](O)[C@H](O)C(C)(C)C5CC[C@]43C)C2C1 (stereo partly drawn),Potency,[12],8.57 µM (active)
same,Potency,[1],14.1 µM (active)
same,Potency,[14],10 µM (active)
same,Potency,[18],56.2 µM (active)
same,Potency,[19],6.31 µM (active)
same,outcome,[15],inactive
CC1(C)CCC(C)(C)c2cc(C3(c4ccc(C(=O)O)cc4)OCCO3)ccc21,Potency,[16],inactive
same,Potency,[17],39.3 µM (active)
same,Potency,[12],12.4 µM (active)
same,Potency,[1],10 µM (active)
same,Potency,[14],5.62 µM (active)
same,Potency,[18],inactive
same,outcome,[15],inactive
CC(C)[N+]1(C)C2CCC1CC(OC(=O)C(CO)c1ccccc1)C2 (stereo not drawn),Potency,[11],inactive
same,Potency,[1],inactive
same,Potency,[14],inactive
Cc1c[nH]c2nccc(Oc3c(F)cc(Nc4cc(Cl)nc(N)n4)cc3F)c12,Potency,[1],inactive
same,Potency,[14],inactive
C=C1C(O)C(O)C2(CC3C(C)=CCC4C(C)(CO)CCCC34C)OC2C1O (stereo not drawn),Potency,[1],inactive
same,Potency,[14],inactive
COC(=O)C1=COC(OC2OC(CO)C(O)C(O)C2O)C2C1C=CC2(O)CO (stereo not drawn),Potency,[1],inactive
same,Potency,[14],inactive
CC[C@]12C=CCN3CC[C@@]4(c5cc([C@@]6(C(=O)OC)C[C@H]7C[C@@H](C(C)(F)F)CN(Cc8c6[nH]c6ccccc86)C7)c(OC)cc5N(C)[C@H]4[C@@](O)(C(=O)OC)[C@@H]1OC(C)=O)[C@@H]32,Potency,[1],inactive
same,Potency,[14],inactive
C=C1C(=O)OC2CC(C)=C(C(C)CCCO)C(O)C12 (stereo not drawn),Potency,[1],20 µM (active)
CC/C=C\CC1C(=O)C=CC1(CCCCCCCC(=O)O)OC(C)=O (stereo not drawn),Potency,[1],7.08 µM (active)
CC(CO)C1CCC2(C)CC3C(CO)CC(O)C3C(C)(O)C/C=C/12 (stereo not drawn),Potency,[1],inactive
same,Potency,[14],inactive
C[C@@H]1C(=O)O[C@H]2[C@H](O)C34[C@H]5C[C@@H](C(C)(C)C)C36[C@@H](OC(=O)[C@@H]6O)O[C@@]4(C(=O)O5)[C@@]12O (stereo partly drawn),Potency,[1],inactive
same,Potency,[14],inactive
C=CC(C)(O)C(O)CC1C(C)(O)C(O)C(O)C2C(C)(C)CCCC21C (stereo not drawn),Potency,[1],inactive
same,Potency,[14],inactive
C=CC1(C)C=C2CCC3C(C)(C)C(O[C@@H]4O[C@@H](CO)[C@H](O)[C@H]4O)CCC3(C)C2CC1O[C@@H]1O[C@H](C)[C@H](O)[C@H](O)[C@H]1O (stereo partly drawn),Potency,[1],inactive
same,Potency,[14],inactive
O=C1NC(Cc2c[nH]c3ccccc23)C(=O)NC1Cc1c[nH]c2ccccc12 (stereo not drawn),Potency,[1],inactive
CC(C)=CCc1cc(C(O)C2NC(=O)CNC(=O)C(Cc3c[nH]c4ccccc34)NC(=O)C3CCCN3C(=O)CNC(=O)C(C(C)C)NC(=O)CNC2=O)ccc1O (stereo not drawn) (cyclo(G[X4]GVGPW); configuration not given here),Potency,[1],inactive
same,Potency,[14],inactive
CC12CCC(OC3OC(CO)C(O)C(OC4OC(CO)C(O)C(O)C4O)C3O)CC1CCC1C2CCC2(C)/C(=C3/COC(=O)C3)CCC12O (stereo not drawn),Potency,[1],inactive
same,Potency,[14],inactive
CCCOc1ccc(-c2nc(OC)c3ccccc3n2)cc1,Potency,[1],inactive
same,Potency,[14],inactive
C[C@@]12CC[C@@H]3[C@@](CC[C@H]4[C@@]3(C)CCC[C@@]4(C)C(=O)O)(CC1=O)C2,Potency,[1],inactive
same,Potency,[14],inactive
Cc1cn(C2C=CC(CO)O2)c(=O)[nH]c1=O (stereo not drawn),Potency,[1],inactive
c1ccc(N2CCN(CCc3nn[nH]n3)CC2)cc1,Potency,[1],inactive
CC1=CCC(C(C)(C)O[C@@H]2O[C@H](CO[C@@H]3O[C@@H](C)[C@H](O)[C@@H](O)[C@H]3O)[C@@H](O)[C@H](O)[C@H]2O)CC1 (stereo partly drawn),Potency,[1],inactive
same,Potency,[14],inactive
